Here are results for 7 molecules from PubChem BioAssay.

Measured potencies and affinities stand elsewhere. Active and inactive are the calls of the source. No rule for the calls is given here.

Test [1] can be described thus: A549 cell cytotoxicity, dose response, cytotoxicity control, plate reader, cherry-pick, antagonist series (AID 743412).
Test [2] is described as follows: HepG2 cell cytotoxicity, dose response, cytotoxicity control, plate reader, cherry-pick, antagonist series (AID 743416).

`CSc1ccc(NC(=O)Nc2cc(C)ccn2)cc1`: the outcome in test [1] and in test [2] was inactive.

Take `Cc1c(NC(=O)c2cccc(NC(=O)COc3ccccc3C#N)c2)c(=O)n(-c2ccccc2)n1C`: the outcome in test [1] and in test [2] was inactive.

Take `Cc1ccc(C(=O)CN2C(=O)c3ccccc3S2(=O)=O)cc1`: the molecule was called inactive in test [1] and in test [2].

On to `C[C@H](CO)N1C[C@H](C)[C@H](CN(C)C(=O)Nc2cccc3ccccc23)OCCCC[C@H](C)Oc2ccc(NC(=O)NC3CCCCC3)cc2C1=O`, for which the outcome in test [1] and in test [2] was inactive.

Turning to `COc1ccc(S(=O)(=O)N2CCCCN3[C@H](CO)[C@H](c4ccc(-c5cccnc5)cc4)[C@@H]3C2)cc1`, the outcome in test [1] and in test [2] was inactive.

Regarding `CCOC(=O)c1cn2nc(N3CCCC3)ccc2n1`, the molecule was called inactive in test [1] and in test [2].

On to `Cc1cc(C(=O)COC(=O)C2CC2)c(C)n1-c1ccc(F)cc1`, for which the result in test [1] and in test [2] was inactive.
